The text below walks through data of ChEMBL document CHEMBL1157539, “Thousands of chemical starting points for antimalarial lead identification” (Nature, 2010).

The first assay deals with Plasmodium falciparum. The experiment in a line: GSK_TCMDC: Inhibition of Plasmodium falciparum Dd2 in whole red blood cells, using parasite LDH activity as an index of growth. Test compounds present at 2uM. In kind it is functional.
For the molecule `CCCCCN1CCCC(NS(=O)(=O)c2ccc(C(=O)Nc3ccc(C(F)(F)F)cc3)cc2)C1.O=C(O)C(F)(F)F` (stereo not drawn), the Inhibition is reported as 20%.
Molecule `Cc1cc(N(C)CCCN(C)C)nc(Nc2ccc(Br)cc2)n1` registered an Inhibition of 84%.
Still for that read-out and setting: the same measure for `CC(C)(CNC(=O)/C=C/c1ccc(C(F)(F)F)cc1)CNc1cc(=O)c2ccccc2[nH]1`: 27%.

The next assay deals with HepG2. The experiment in a line: GSK_TCMDC: Percent inhibition of human HepG2 cell line. Test compounds present at 10uM. Type of assay: functional.
For `Cc1ccc2c(c1)c(C1CCN(C(=O)c3ccc([N+](=O)[O-])o3)CC1)cn2C`, the Inhibition turned out to be 0%.
`COc1ccc(-c2csc(NC(=O)CCC(=O)O)n2)cc1OC` gave an Inhibition of 63%.
On the same count and under the same terms, the same measure for `Fc1ccc2[nH]c(-c3cccc(-c4cccc(CNCc5cnn(-c6ccccc6)n5)c4)c3)nc2c1.O=C(O)C(F)(F)F`: 18%; for `Cl.N=C(N)NN=Cc1c2ccccc2c(Cl)c2ccc(Cl)cc12`: 97%.
Regarding `CN1CCN(CC(=O)Nc2ccc(-c3ccc(-c4nc5cc(C(F)(F)F)ccc5[nH]4)cc3)cc2)CC1`, the Inhibition is 43%.
`O=C(C=Cc1ccc(F)cc1)N1CCN(S(=O)(=O)c2ccc(Cl)cc2)CC1`: the Inhibition stood at 10%.
`O=C(NC1CCN(Cc2ccccc2)C1)c1ccc(Nc2ccc(Br)cc2)nc1.O=C(O)C(F)(F)F` (stereo not drawn) yielded an Inhibition of 19%.
As to `N#CN1CC[C@@H](OC(=O)N[C@@H]2C[C@H]2c2ccccc2)C1`, the Inhibition is on record as 0%.
Still for that read-out and setting: then `O=C(/C=C/c1ccc(Cl)c(Cl)c1)N1CCCC(CCCN2CCC(c3c[nH]c4ccccc34)CC2)C1` (stereo not drawn), with 30%; and `CCOC(=O)c1c(C)n(-c2ccccc2)c2ccc(O)cc12`, with 0%; and `N.Nc1nc2c(ncn2COC2COP(=O)(O)OC2)c(=O)[nH]1` (stereo not drawn), with 7%.
`COc1cc(N(C)Cc2cnc3nc(N)nc(N)c3n2)cc(OC)c1OC`: the Inhibition is listed as 32%.
The molecule `COc1cccc(Cc2c(C)nc3nc(N)nc(N)c3c2C)c1.Cl` yielded an Inhibition of 65%.
`O=C(NCCc1ccc(O)cc1)n1c2ccccc2c2ccccc21` returned an Inhibition of 3%.
`Cc1ccc2c(c1)nc(N)n2C[C@H](O)c1ccccc1`: the Inhibition is recorded as 0%.
For `NC(=O)c1ccc(NC(=O)CN(Cc2ccc(Cl)cc2)S(=O)(=O)c2ccccc2)cc1`, the Inhibition amounted to 2%.
In turn, `CN1CCC(C(=O)N(Cc2ccc(-c3ccc(CNCCc4ccc(S(C)(=O)=O)cc4)cn3)cc2)Cc2ccc3c(c2)OCO3)CC1.O=C(O)C(F)(F)F` displayed an Inhibition of 16%.
`CC(Cc1ccc(CN(CC(N)=O)Cc2ccc(CC(C)NCCc3cccc(Cl)c3)cc2)cc1)NCCc1cccc(Cl)c1.O=C(O)C(F)(F)F` (stereo not drawn) yielded an Inhibition of 26%.
`COC(=O)c1cccc(CNCc2cccc(-c3ccc(-c4nc5ccccc5[nH]4)s3)c2)c1.O=C(O)C(F)(F)F` gave an Inhibition of 0%.
Molecule `CCN(CC)CC#Cc1ccc2[nH]c(C)c(Cl)c(=O)c2c1` displayed an Inhibition of 11%.
`CCCCNCc1ccc(-c2nc(CN(CCCn3ccnc3)C(=O)Nc3ccc(CC)cc3)cs2)cc1.O=C(O)C(F)(F)F` displayed an Inhibition of 21%.
Still for that read-out and setting: then `O=C(N[C@@H](Cc1ccccc1)C(=O)NCCN1CCCCC1)c1ccc(O)c(-c2cccc(C(F)(F)F)c2)c1`, with 0%; and `O=c1c(Br)ccccc1Br`, with 98%.
The molecule `Cc1[nH]c2ccc(NS(C)(=O)=O)cc2c1C1CCN(CCC2CCN(C(=O)/C=C/c3ccc(Cl)c(Cl)c3)CC2)CC1` showed an Inhibition of 23%.
The same measure, in the same setting: the same measure for `CCn1c(Sc2ccc(C#N)c([N+](=O)[O-])c2)nnc1-c1cccc(Cl)c1`: 0%; for `CC(=O)Nc1ccc(CN(Cc2ccc(F)cc2)Cc2ccc3c(c2)OCO3)cc1`: 3%; for `COc1ccc2nccc([C@@H](O)CN3CCC(NCc4ccc5scnc5c4)CC3)c2c1.O=C(O)C(=O)O`: 17%.
Molecule `O=C(O)C(F)(F)F.O=C1CCCN1CCCNCc1ccc(-c2cccc(-c3nc4cc(F)ccc4[nH]3)c2)cc1` yielded an Inhibition of 12%.
With `CC(C)Cc1ccc(N2CCN(CCCCNC(=O)c3ccc(NC(=O)c4ccc(Cl)c(Cl)c4)cc3)CC2)cc1`, the Inhibition came to 21%.
Take `O=C(Cc1ccc(NC(=O)c2ccc(O)c(-c3ccc(Cl)c(Cl)c3)c2)cc1)NCCc1ccc(Cl)c(Cl)c1`: the Inhibition came out at 0%.
`N=C(N)NC(=O)Nc1cc(Cl)c(Cl)c(C(F)(F)F)c1` yielded an Inhibition of 6%.
Still for that read-out and setting: the same measure for `CCOc1cc(N)c2nc3ccc([N+](=O)[O-])cc3cc2c1`: 73%.
For the molecule `COc1ccc2nccc([C@@H](O)CN3CCC(NC(=O)C(c4cc5ccccc5s4)N4CCN(c5ccccc5OC)CC4)CC3)c2c1` (stereo partly drawn), the Inhibition came out at 21%.
Regarding `O=C(NCCCCN1CCC(c2ccc3c(c2OCC2CC2)CCCC3)CC1)c1ccc(NC(=O)c2ccc(Cl)cc2)cc1`, the Inhibition turned out to be 23%.
With `CC(=O)N(C)C1CCN(Cc2ccc(-c3ccc(-c4nc5cc(F)ccc5[nH]4)s3)cc2)C1.O=C(O)C(F)(F)F` (stereo not drawn), the Inhibition is recorded as 46%.
As for `O=C(Nc1cccc(-c2cccc(-c3nc4cc(C(F)(F)F)ccc4[nH]3)c2)c1)c1ccc(=O)[nH]n1`, the Inhibition came to 63%.
With `COc1ccc2nccc([C@@H](O)CN3CCC(NCc4cc5cc(OC(F)(F)F)ccc5[nH]4)CC3)c2c1.O=C(O)C(=O)O`, the Inhibition came out at 49%.
Consider `CCCCCN1CCCC(NS(=O)(=O)c2ccc(C(=O)Nc3ccc(C(F)(F)F)cc3)cc2)C1.O=C(O)C(F)(F)F` (stereo not drawn), for which the Inhibition is on record as 41%.
The molecule `Cc1cc(N(C)CCCN(C)C)nc(Nc2ccc(Br)cc2)n1` showed an Inhibition of 4%.
`CC(C)(CNC(=O)/C=C/c1ccc(C(F)(F)F)cc1)CNc1cc(=O)c2ccccc2[nH]1`: the Inhibition turned out to be 0%.

As a reminder, the Inhibition is the relative decrease from the control value, in per cent. Lower therefore signals a weak effect.
